Structures are written as SMILES. Values without a mark were called inactive. The rule behind the calls is not given here.

Chain of Pantothenate synthetase (Mycobacterium tuberculosis (strain ATCC 25618 / H37Rv)) (P9WIL5 whole entry, looked up): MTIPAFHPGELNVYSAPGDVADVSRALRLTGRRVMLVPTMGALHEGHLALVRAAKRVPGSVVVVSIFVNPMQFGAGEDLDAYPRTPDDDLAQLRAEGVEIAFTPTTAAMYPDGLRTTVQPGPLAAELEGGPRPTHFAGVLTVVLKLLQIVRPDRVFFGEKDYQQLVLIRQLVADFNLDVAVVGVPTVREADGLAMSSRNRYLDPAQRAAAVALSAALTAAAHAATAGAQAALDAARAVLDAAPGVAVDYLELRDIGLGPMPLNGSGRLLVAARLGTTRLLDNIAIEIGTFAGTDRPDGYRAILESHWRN

This experiment concerns the target Pantothenate synthetase (Mycobacterium tuberculosis (strain ATCC 25618 / H37Rv)) (UniProt P9WIL5). The experiment in a line: Recombinant Mtb pantothenate synthetase (PanC) inhibitors, coupled enzyme, confirmatory (AID 375).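 Note: 0% = full reaction with vehicle and 100% = no enzyme background.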 As to conditions: coupled enzyme assay; at 10 µM, active compounds read high.
Consider `Cc1cc(NC(=O)COc2ncnc3sc(C)c(C)c23)no1`, for which the inhibition is 0%.
With `O=C(OCC(=O)c1ccc[nH]1)c1ccc(S(=O)(=O)N2CCCCC2)cc1` the figure was 1%; with `COc1ccc(C2=NOC(C(=O)NCc3ccc(F)cc3)C2)cc1OC` (stereo unspecified), 0%; with `Cc1cccc(NC(=O)C2CCCN2C(=O)OCC(C)C)c1C` (stereo unspecified), 0%.
To `CCOc1ccc(S(=O)(=O)Nc2ccc(Cl)cn2)c(C)c1C` belongs 0%; to `O=C(c1ccco1)N1CCN(c2c(-c3ccccc3)c3cc(Cl)ccc3[nH]c2=O)CC1`, 5%.

The inhibition is the relative decrease from the control value, in per cent.

The values above are taken from PubChem BioAssay.
